Measurements as given in the supplement of paper PMC6555819.

tested on: VDR:RXRa (NR concentration 270 nM, RXRa partner concentration 90 nM); experiment: PBM binding z-score (relative to random genomic background probes); higher = stronger binding; sequences stand for … in GC…GCGATTGACAGCGTAGAATGAAGG
Protocol: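 Protein-binding microarray (Agilent 4x180K custom design, double-stranded 60-nt probes: 5' GC cap, 34-nt variable region, 24-nt constant primer region; full probe sequence given). Purified or IVT nuclear receptor:RXRα heterodimers (3:1 NR:RXRα, mostly 270:90 nM) or homodimers were incubated for 1 h in PBS with 2% milk and no ligand, then detected with Alexa488 antibodies. Fluorescence from o1-orientation probes (~5 replicates averaged) was converted to z-scores against 500 random hg19 background probes. Variable regions are seed direct-repeat (DR0–DR5) sites, all their single-nucleotide variants and half-site ablations.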

Which PBM binding z-score does the source give for TCGACTAGGTTAGTCGGGGCATTCAGCCAACATA here?
Its PBM binding z-score is 1.81.

Which PBM binding z-score does the source give for ACTAGCAGGCCAAGCTTGGGTCACTCAAACAAAG here?
Its PBM binding z-score is 0.122.

ATCTCTAGGTAACAAGTTCACTGAAAGAGAGGAC was tested. Which PBM binding z-score did it give?
Its PBM binding z-score is 3.26.

With ATCTCTAGGTAACCAAGATCAGTGAATGCCGAAC as the sequence, how does the PBM binding z-score read?
The PBM binding z-score was 0.294.

Which PBM binding z-score does the source give for CCTAGTTGGTCAAGGTCAAACACGCTATAGGTAC here?
Its PBM binding z-score is 4.47.

With TCTTGCAGATCAACAGGAGGTTAAGAAAGATCGA as the sequence, how does the PBM binding z-score read?
Its PBM binding z-score is 0.489.

With AGAATGCGGTTACCAAAGATCAGGGAAACGCTTG as the sequence, how does the PBM binding z-score read?
The PBM binding z-score was -0.612.

Which PBM binding z-score does the source give for ATATGTAGGTTAGCTGGGGACATTCAGACTAGGC here?
Its PBM binding z-score is 2.39.

For TCTGCTAGGTCAGTTGGTCTGCTAACGAGCTGCC, which PBM binding z-score is on record?
The PBM binding z-score was 0.0911.

GCTAGCAGGCCATTTGGGTCACACAATGACGGGC was tested. Which PBM binding z-score did it give?
Its PBM binding z-score is 1.24.

With AGAATGAGGTTAAGGTCAGGGAAACAGAATACAT as the sequence, how does the PBM binding z-score read?
Its PBM binding z-score is 3.82.

Which PBM binding z-score does the source give for CAAACTATGTCAAAGGTCAAAGTCGAGCCAACCA here?
Its PBM binding z-score is 5.41.

ACTAGCAGGCCAAGTTTGTGTCACTCAAACAAAG was tested. Which PBM binding z-score did it give?
The PBM binding z-score was -0.313.

Which PBM binding z-score does the source give for ATATGTAGGTTAGCTGGGGTCGTTCAGACTAGGC here?
The PBM binding z-score was 4.67.

With TCTGCTAGGTCAACGATCGTCAGCTAATCTGCTA as the sequence, how does the PBM binding z-score read?
Its PBM binding z-score is 1.03.

With TCATATAGGTAAAAGCTAGGTGAAAGTCCGATCT as the sequence, how does the PBM binding z-score read?
Its PBM binding z-score is 0.608.

Which PBM binding z-score does the source give for TGAATGAGTTTAAAGATCAGGGAACGTGGCGTCG here?
Its PBM binding z-score is 1.09.

How did the PBM binding z-score turn out when TCATATAGGTAAAGGTGAAAGTTGAACGATATGA was run?
Its PBM binding z-score is 1.58.

CCAACTGGGGCAAAGGTTACCATACTCAGTACGA was tested. Which PBM binding z-score did it give?
The PBM binding z-score was 1.7.

For GATACAGGGTCAAGGCCAAAGTACGCGTATTGAT, which PBM binding z-score is on record?
The PBM binding z-score was 4.44.

CTCGAAAAGTCGGTTGAGGTGAGTATACGGATAA was tested. Which PBM binding z-score did it give?
Its PBM binding z-score is -0.065.

Which PBM binding z-score does the source give for CCTACTGGGCCATGAGGTCATTGATATCAACGTT here?
The PBM binding z-score was 4.43.

Which PBM binding z-score does the source give for GTACAAAGGTGAATAGGTCGTTGATGAGTAGGCG here?
The PBM binding z-score was 2.18.

For TCTCGGAGGACACGAAAGGTCAAAGCTCGACATC, which PBM binding z-score is on record?
The PBM binding z-score was 4.67.

How did the PBM binding z-score turn out when CGAACGAGGGCATGAGTTCATAGCAAATGCCGAT was run?
The PBM binding z-score was 5.62.

For ATATGTAGGTTCAGGGTCATTCAGGTTGGTTCGC, which PBM binding z-score is on record?
Its PBM binding z-score is 6.03.

For TGTCAAAGTCCAAAGGTAACGTAAGTATCCACAC, which PBM binding z-score is on record?
The PBM binding z-score was 0.386.

For CCTTACGGGTCACGAGATTATAGCACGACGAGCG, which PBM binding z-score is on record?
Its PBM binding z-score is 3.55.

For CCTGCTAGGTAAATGGTCAGCTAAAGCAGCTCGC, which PBM binding z-score is on record?
The PBM binding z-score was -0.541.

Which PBM binding z-score does the source give for ACTATTAGTTGACTAAGGGCAACCGATACGACGC here?
Its PBM binding z-score is 1.29.

With CCAGACAAGTGAGAAGGTAACTCAGCCTCGATTA as the sequence, how does the PBM binding z-score read?
Its PBM binding z-score is 0.143.

Which PBM binding z-score does the source give for TCTTGTAGATCAACAGGAGGTTACGAAAGATCGA here?
Its PBM binding z-score is 0.945.

TTACCAAGGTGAAGGTCGTTTATCCCTCTGTAGA was tested. Which PBM binding z-score did it give?
Its PBM binding z-score is 1.66.

How did the PBM binding z-score turn out when TTACGAAGGTGAGCTGAGGTCGTTGATCCAACTC was run?
The PBM binding z-score was 4.16.

With CTACCAAGGTGAACAAGGTGGTTGATTACTATTC as the sequence, how does the PBM binding z-score read?
The PBM binding z-score was 1.84.

Which PBM binding z-score does the source give for CCCACTGGGCCATCAGGTCATTGATATCAACGTT here?
The PBM binding z-score was 1.89.

How did the PBM binding z-score turn out when TCTAGTTGGTCAAAGGTCCCACACTCGAAATGCG was run?
The PBM binding z-score was 1.12.

For GCGACTGGGGCATCAGCAGGTTACAATAACTTAA, which PBM binding z-score is on record?
Its PBM binding z-score is -0.29.

For CATACAGGGTCAGGTAGGCCAGAGTAGGGACGGC, which PBM binding z-score is on record?
Its PBM binding z-score is 3.35.

For TCTATTAGTTGAAGGGCAATCGACGAGTCCGTTT, which PBM binding z-score is on record?
The PBM binding z-score was 1.02.
